Screening data: PubChem, several laboratories
Most compounds without a hit are left out; they make up all but 2.4% or so of the library.
ANO1 activ: TMEM16A chloride channel activators or potentiators, primary screen, cell-based, HTS | 340,000 tested, 0.3% active | B-score at 10 µM | Anoctamin-1 (Mus musculus), Q8BHY3 | HEK293 TMEM16A/YFP-H148Q/I152L, iodide quench fluorescence; active compounds read low;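 active = fluorescence-ratio B-score plate-corrected deviation score at least 3 library SD below zero, with starting fluorescence score within 5 deviations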;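 note: channel opened by trigger with iodide after compound preincubation; score built on the fluorescence ratio of max minus min over baseline; more negative score means more quench and so TMEM16A activation or potentiation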
HTR2A ag: mouse Htr2a agonists via beta-arrestin recruitment, primary screen, cell-based, luminescence | 5-hydroxytryptamine receptor 2A (Mus musculus), P35363 | CHO-K1 mHTR2A beta-arrestin complementation; percent of 30 µM serotonin response | activation, % at 7.6 µM | 360,000 tested, 0.66% active | AID 624169, 2012;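 active = activation above a run cutoff, the mean activation of all tested compounds plus 3 SD, cut at about 14% in these data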
TLR9-MyD88 block: inhibitors of TLR9-MyD88 association in cells, primary screen, cell-based, CHO, BLA complementation, fluorescence; inhibition, % at 4.98 µM; CCF4 FRET ratio; 340,000 tested, 0.21% active; Toll-like receptor 9 (Homo sapiens) + Myeloid differentiation primary response protein …;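 active = inhibition above the mean over all tested compounds plus 3 SD, cut at about 21% in these data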
TMEM16A inh: TMEM16A chloride channel inhibitors, primary screen, cell-based, HTS; 310,000 tested, 1.2% active; HEK293 TMEM16A/YFP iodide influx fluorescence, ionomycin; normalized B-score (activity score, 25-100; higher = stronger inhibition) at 10 µM;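 active = ratio plate-corrected score three or more library SD toward inhibition, starting fluorescence score within five deviations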;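 note: score derived from kinetic fluorescence span divided by baseline fluorescence per well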
TLR4 MyD88 comp: inhibitors of TLR4-MyD88 association in cells, primary screen, cell-based, HeLa CL3-4, BLA complementation, FRET ratio. Toll-like receptor 4 (Homo sapiens) + Myeloid differentiation primary response protein …. HeLa CL3-4 TLR4/MyD88 BLA complementation. inhibition, % at 8.4 µM. 200,000 tested, 0.18% active; in the data active = inhibition above about 25%
NOD2-RIPK2 inh: NOD2-RIPK2 binding disruptors in cells, primary screen, fluorescence, CHO cells, BLA complementation; 360,000 tested, 0.38% active; Receptor-interacting serine/threonine-protein kinase 2 (Homo sapiens), O43353; CCF4 ratio; inhibition, % at 4.98 µM; AID 624267, 2012; in the data active = inhibition above about 21%
NOD2 RIPK2 conf: NOD2-RIPK2 binding disruptors, retest, confirmation, fluorescence, CHO cells, BLA complementation, triplicate. AID 624370, 2012. 1,200 tested, 70% active. inhibition, % at 4.98 µM. shares compounds with NOD2-RIPK2 inh. CCF4 FRET;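 active = mean inhibition across replicates above a set limit taken from the earlier primary screen, cut at about 21% in these data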
BLA counter: hits BLA reporter in NOD2-RIPK2 inhibitor counterscreen; 1,200 tested, 57% active; inhibition, % at 4.98 µM; CHO BLA reporter, CCF4 FRET ratio; shares compounds with NOD2-RIPK2 inh;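 active = mean inhibition above the low-control mean inhibition plus three low-control SD, cut at about 11% in these data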
Each line names hits and unclear results; the compound was inactive in the other large screens (follow-up assays come after a bar, where shown).

C=C1C(=O)OC2CC1C(O)CC(C)=CCCC(C)=CC(O)CC2C (configuration not stated)	NOD2-RIPK2 inh 22.8 (no result: TMEM16A inh, TLR4 MyD88 comp) | NOD2 RIPK2 conf inactive | BLA counter 13.1
O=C(c1ccc(F)cc1)c1ccc(-c2ccc(F)cc2)nc1	none (no result: TLR4 MyD88 comp)
COc1ccc(C(=O)Nc2ccc3nc4n(c(=O)c3c2)CCCC4)cc1[N+](=O)[O-]	none (no result: ANO1 activ, HTR2A ag, TLR9-MyD88 block, NOD2-RIPK2 inh)
O=[N+]([O-])c1ccc(N/N=C/c2ccccc2O)cc1	NOD2-RIPK2 inh 27 (no result: TLR4 MyD88 comp) | NOD2 RIPK2 conf 38 | BLA counter 35
CCN(CC(=O)Nc1c(F)cccc1F)C(=O)c1cc2ccccc2oc1=O	none (no result: TLR4 MyD88 comp)
Cn1ncc2c(N3CCN(c4ccccc4F)CC3)ncnc21	none
Nc1c(S(=O)(=O)c2ccccc2)csc1C(=O)O	NOD2-RIPK2 inh 43.7 | NOD2 RIPK2 conf inactive | BLA counter inactive
COc1ccc(C(C)NC(=O)Cc2cccs2)cc1OC (configuration not stated)	none (no result: TLR4 MyD88 comp)
COc1ccc(CCNc2nc(-c3ccncc3)cs2)cc1OC	none (no result: TLR4 MyD88 comp)
CN1C(=O)[C@H]2[C@@H](c3ccc(F)cc3)N3C(=O)c4ccccc4NC(=O)[C@@]3(C)[C@H]2C1=O	NOD2-RIPK2 inh 22.5 (no result: TLR4 MyD88 comp) | NOD2 RIPK2 conf inactive | BLA counter inactive
O=C(Cn1c(Cc2ccccc2)nc2ccccc21)NCc1ccc2c(c1)OCO2	none
CCCCn1c(=O)[nH]c(=O)c2c1nc(Cn1ncc(Cl)c(Cl)c1=O)n2CCC	NOD2-RIPK2 inh 40 (no result: TLR4 MyD88 comp) | NOD2 RIPK2 conf 55 | BLA counter 13
Cc1ccc(NN2C(=O)C=C(c3ccc(Cl)cc3)C2=O)cc1	NOD2-RIPK2 inh 50.6 | NOD2 RIPK2 conf 82.3 | BLA counter 10.5
CCCOC1CCCN(C(=O)c2ccc3oc(C(C)C)nc3c2)C1 (configuration not stated)	none (no result: TLR4 MyD88 comp)
O=C(CNS(=O)(=O)c1ccc(F)cc1)N1CCCC1	none (no result: TLR9-MyD88 block, TLR4 MyD88 comp)
COc1cccc(N2CCN(S(=O)(=O)c3cccc4nsnc34)CC2)c1	none
Cc1cccc(CS(=O)(=O)c2ncc(Cl)c(C(=O)Nc3c(C)cccc3C)n2)c1	NOD2-RIPK2 inh 67.3 (no result: TLR4 MyD88 comp) | NOD2 RIPK2 conf 47.4 | BLA counter inactive
CC1CN(c2nc(N(C)c3ccccc3)nc(N)c2[N+](=O)[O-])CC(C)O1 (configuration not stated)	none (no result: TLR4 MyD88 comp)
CCOC(=O)/C=c1/s/c(=C/c2ccc3cc(OC)ccc3c2)c(=O)n1CC(=O)NCc1ccc2c(c1)OCO2	NOD2-RIPK2 inh 25.0 (no result: TMEM16A inh, TLR4 MyD88 comp) | NOD2 RIPK2 conf 44.1 | BLA counter 53.1
O=C1C=CC(O)(c2cc(=O)c3c(O)cc(O)cc3o2)C=C1	NOD2-RIPK2 inh 30.3 | NOD2 RIPK2 conf inactive | BLA counter 18.0
O=C(Nc1cccc(O)c1)c1cc2nc(-c3ccccc3)cc(-c3ccccc3)n2n1	NOD2-RIPK2 inh 22 | NOD2 RIPK2 conf inactive | BLA counter 11
CCOC(=O)CC(=O)CSc1ncc(C(=O)OCC)c(N)n1	none
CCC(C)NC(=O)c1ccc(N2CC3CC(C2)c2cccc(=O)n2C3)c(NC(=O)c2ccc(Br)o2)c1 (configuration not stated)	none (no result: TLR4 MyD88 comp)
O=Nc1c(O)n(Cc2ccc(Cl)cc2)c2ccccc12	NOD2-RIPK2 inh 22.5 | NOD2 RIPK2 conf 22.1 | BLA counter 16.9
NC(=S)N/N=C1/CCSc2ccc3ccccc3c21	NOD2-RIPK2 inh 23.5 | NOD2 RIPK2 conf inactive | BLA counter inactive
